Results as given in PubChem BioAssay (NCATS).
Results filed as inconclusive are left out. Entries that show only a call come without a potency. Active and inactive are the calls of the source. Calls follow the shape of the dose curve; as a rule, active = well fitted cell-killing curve with a large enough effect; inconclusive = small, poorly fitted or top-dose-only effect; inactive = flat fitted curve, though single readings scatter.

assay: qHTS of pediatric cancer cell lines to identify multiple opportunities for drug repurposing: Primary screen for RD cells (AID 1347104); conditions: RD rhabdomyosarcoma viability, CellTiter-Glo luminescence, 48 h; series mostly up to 46 µM
How it was run: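 Readout: CellTiter-Glo luminescence, 48 h treatment. Controls DMSO (neutral) and bortezomib 2.3 µM final (positive). Potency and efficacy taken from primary-screen concentration-response curves.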
Also: nearly all actives have a fitted effect of over 55% in size.
Potency is read from the fitted curve at half-maximal effect.

| SMILES | Potency | activity change, negative = cytotoxic |
| --- | --- | --- |
| Cn1c(=O)c2[nH]c(Br)nc2n(C)c1=O | inactive | – |
| C=CCN1CCc2nc(N)sc2CC1 | inactive | – |
| Cl/C(=C\n1cncn1)c1ccc(Cl)cc1Cl | inactive | – |
| Clc1cccc(C(c2ccc3nc[nH]c3c2)n2ccnc2)c1 (configuration not stated) | inactive | – |
| Cc1nc(-c2ccc(Cl)cc2)oc1COC(C)(C)C(=O)O | inactive | – |
| CCC(C(=O)OCCOCCN(CC)CC)c1ccccc1 (configuration not stated) | inactive | – |
| OC[C@H]1O[C@@H]2O[C@H]3[C@H](O)[C@@H](O)[C@@H](O[C@H]4[C@H](O)[C@@H](O)[C@@H](O[C@H]5[C@H](O)[C@@H](O)[C@@H](O[C@H]6[C@H](O)[C@@H](O)[C@@H](O[C@H]7[C@H](O)[C@@H](O)[C@@H](O[C@H]8[C@H](O)[C@@H](O)[C@@H](O[C@H]1[C@H](O)[C@H]2O)O[C@@H]8CO)O[C@@H]7CO)O[C@@H]6CO)O[C@@H]5CO)O[C@@H]4CO)O[C@@H]3CO | inactive | – |
| OC1C(O)C(O)C(O)C(O)C1O (configuration not stated) | inactive | – |
| CCOC(=O)[C@H](CCc1ccccc1)N[C@@H](C)C(=O)N1[C@H](C(=O)O)C[C@@H]2CCC[C@@H]21 | inactive | – |
| CC(=O)NO | inactive | – |
| CCCCCCCCCCCCCCCCO | inactive | – |
| CC[N+](C)(CC)CCOC(=O)C(O)(c1ccccc1)C1CCCCC1 (configuration not stated) | inactive | – |
| COc1ccc(-c2cc(C(F)F)nn2-c2ccc(S(N)(=O)=O)cc2)cc1F | inactive | – |
| Cc1cccc(C)c1NC(=O)c1ccccc1C(=O)O | inactive | – |
| Cc1c(-c2ccccc2)oc2c(C(=O)OCCN3CCCCC3)cccc2c1=O | inactive | – |
| CC(=O)Nc1ccc(S(=O)(=O)Nc2ccc([N+](=O)[O-])cc2)cc1 | inactive | – |
| NC(=O)c1ccccc1O | inactive | – |
| CO[C@]12C[C@@H](COC(=O)c3cncc(Br)c3)CN(C)[C@@H]1Cc1cn(C)c3cccc2c13 | inactive | – |

| SMILES | Potency | activity change, negative = cytotoxic |
| --- | --- | --- |
| Cc1ncc(CO)c(C=O)c1O | inactive | – |
| O=C1c2cccc3c2[C@H](CCC3)CN1[C@@H]1CN2CCC1CC2 | inactive | – |
| COc1cc([C@H]2Oc3cc([C@H]4Oc5cc(O)cc(O)c5C(=O)[C@@H]4O)ccc3O[C@@H]2CO)ccc1O | inactive | – |
| O=C(CCN1CCN2CCCC2C1)N1c2ccccc2Sc2ccc(Cl)cc21 (configuration not stated) | inactive | – |
| NCc1ccccc1Sc1ccccc1CO | inactive | – |
| FC1(F)C(F)(F)C(F)(F)C2(F)C(F)(F)C(F)(F)C(F)(F)C(F)(F)C2(F)C1(F)F (configuration not stated) | inactive | – |
| O=S(c1cc(Cl)cc(Cl)c1O)c1cc(Cl)cc(Cl)c1O | inactive | – |
| NC(N)=NN=C(/C=C/c1ccc([N+](=O)[O-])o1)/C=C/c1ccc([N+](=O)[O-])o1 | 0.841 µM (active) | – |
| CCCCCCCCOc1ccc(C(=O)c2ccccc2)c(O)c1 | inactive | – |
| CN(Cc1ccc(C(C)(C)C)cc1)Cc1cccc2ccccc12 | inactive | – |
| COc1cc(N)c(Cl)cc1C(=O)NC1CCN(Cc2ccccc2)CC1 | inactive | – |
| CCN[C@@H]1C[C@H](N)[C@@H](OC2OC(CN)=CCC2N)[C@H](O)[C@H]1O[C@H]1OC[C@](C)(O)[C@H](NC)[C@H]1O (some centres not stated) | – | -1.92% [at 0.597 µM] (inactive) |
| Cc1cn([C@H]2C[C@H](F)[C@@H](CO)O2)c(=O)[nH]c1=O | inactive | – |
| Cc1c[nH]c2ccccc12 | inactive | – |
| CCCN(CCC)S(=O)(=O)c1ccc(C(=O)O)cc1 | inactive | – |
| COP(=O)(OC)OC(c1ccc(Cl)cc1)P(=O)(OC)OC (configuration not stated) | inactive | – |
| O=C1OC2(c3ccccc31)c1cc(Br)c(O)c(Br)c1Oc1c2cc(Br)c(O)c1Br | inactive | – |
| CC(C)Cn1cnc2c1c(=O)n(C)c(=O)n2C | inactive | – |

assay: qHTS of pediatric cancer cell lines to identify multiple opportunities for drug repurposing: Primary screen for control Hh wild type fibroblast cells (AID 1347106); conditions: Hh wild-type fibroblast viability, CellTiter-Glo luminescence, 48 h; series mostly up to 46 µM;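 as to activity change, negative = cytotoxic: a drop in luminescence marks cytotoxicity and a rise apparent proliferation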
How it was run: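 Cells (500-1,000/well) in growth media were settled 5 h at 37 degrees C, then given compounds for 48 h. Viability was read as CellTiter-Glo luminescence. Primary runs used MIPE at 11 points (0.78 nM-46 µM) and NPC at 8 points (0.59 nM-46 µM); follow-ups used 11 points.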

| SMILES | Potency | activity change, negative = cytotoxic |
| --- | --- | --- |
| Cn1c(=O)c2[nH]c(Br)nc2n(C)c1=O | inactive | – |
| C=CCN1CCc2nc(N)sc2CC1 | inactive | – |
| Cl/C(=C\n1cncn1)c1ccc(Cl)cc1Cl | inactive | – |
| Clc1cccc(C(c2ccc3nc[nH]c3c2)n2ccnc2)c1 (configuration not stated) | inactive | – |
| Cc1nc(-c2ccc(Cl)cc2)oc1COC(C)(C)C(=O)O | inactive | – |
| CCC(C(=O)OCCOCCN(CC)CC)c1ccccc1 (configuration not stated) | inactive | – |
| OC[C@H]1O[C@@H]2O[C@H]3[C@H](O)[C@@H](O)[C@@H](O[C@H]4[C@H](O)[C@@H](O)[C@@H](O[C@H]5[C@H](O)[C@@H](O)[C@@H](O[C@H]6[C@H](O)[C@@H](O)[C@@H](O[C@H]7[C@H](O)[C@@H](O)[C@@H](O[C@H]8[C@H](O)[C@@H](O)[C@@H](O[C@H]1[C@H](O)[C@H]2O)O[C@@H]8CO)O[C@@H]7CO)O[C@@H]6CO)O[C@@H]5CO)O[C@@H]4CO)O[C@@H]3CO | inactive | – |
| OC1C(O)C(O)C(O)C(O)C1O (configuration not stated) | inactive | – |
| CCOC(=O)[C@H](CCc1ccccc1)N[C@@H](C)C(=O)N1[C@H](C(=O)O)C[C@@H]2CCC[C@@H]21 | inactive | – |
| CC(=O)NO | inactive | – |
| CCCCCCCCCCCCCCCCO | inactive | – |
| CC[N+](C)(CC)CCOC(=O)C(O)(c1ccccc1)C1CCCCC1 (configuration not stated) | inactive | – |
| COc1ccc(-c2cc(C(F)F)nn2-c2ccc(S(N)(=O)=O)cc2)cc1F | inactive | – |
| Cc1cccc(C)c1NC(=O)c1ccccc1C(=O)O | inactive | – |
| Cc1c(-c2ccccc2)oc2c(C(=O)OCCN3CCCCC3)cccc2c1=O | inactive | – |
| CC(=O)Nc1ccc(S(=O)(=O)Nc2ccc([N+](=O)[O-])cc2)cc1 | inactive | – |
| NC(=O)c1ccccc1O | inactive | – |
| CO[C@]12C[C@@H](COC(=O)c3cncc(Br)c3)CN(C)[C@@H]1Cc1cn(C)c3cccc2c13 | inactive | – |

| SMILES | Potency | activity change, negative = cytotoxic |
| --- | --- | --- |
| Cc1ncc(CO)c(C=O)c1O | inactive | – |
| O=C1c2cccc3c2[C@H](CCC3)CN1[C@@H]1CN2CCC1CC2 | inactive | – |
| COc1cc([C@H]2Oc3cc([C@H]4Oc5cc(O)cc(O)c5C(=O)[C@@H]4O)ccc3O[C@@H]2CO)ccc1O | inactive | – |
| O=C(CCN1CCN2CCCC2C1)N1c2ccccc2Sc2ccc(Cl)cc21 (configuration not stated) | inactive | – |
| NCc1ccccc1Sc1ccccc1CO | inactive | – |
| FC1(F)C(F)(F)C(F)(F)C2(F)C(F)(F)C(F)(F)C(F)(F)C(F)(F)C2(F)C1(F)F (configuration not stated) | inactive | – |
| O=S(c1cc(Cl)cc(Cl)c1O)c1cc(Cl)cc(Cl)c1O | inactive | – |
| NC(N)=NN=C(/C=C/c1ccc([N+](=O)[O-])o1)/C=C/c1ccc([N+](=O)[O-])o1 | 21.1 µM (active) | – |
| CCCCCCCCOc1ccc(C(=O)c2ccccc2)c(O)c1 | inactive | – |
| CN(Cc1ccc(C(C)(C)C)cc1)Cc1cccc2ccccc12 | inactive | – |
| COc1cc(N)c(Cl)cc1C(=O)NC1CCN(Cc2ccccc2)CC1 | inactive | – |
| CCN[C@@H]1C[C@H](N)[C@@H](OC2OC(CN)=CCC2N)[C@H](O)[C@H]1O[C@H]1OC[C@](C)(O)[C@H](NC)[C@H]1O (some centres not stated) | – | 8.24% [at 0.597 µM] (inactive) |
| Cc1cn([C@H]2C[C@H](F)[C@@H](CO)O2)c(=O)[nH]c1=O | inactive | – |
| Cc1c[nH]c2ccccc12 | inactive | – |
| CCCN(CCC)S(=O)(=O)c1ccc(C(=O)O)cc1 | inactive | – |
| COP(=O)(OC)OC(c1ccc(Cl)cc1)P(=O)(OC)OC (configuration not stated) | inactive | – |
| O=C1OC2(c3ccccc31)c1cc(Br)c(O)c(Br)c1Oc1c2cc(Br)c(O)c1Br | inactive | – |
| CC(C)Cn1cnc2c1c(=O)n(C)c(=O)n2C | inactive | – |
